From PubChem BioAssay (Tox21) come the findings set out here.

Assay [1] in a line: qHTS assay to identify small molecule agonists of the sonic hedgehog signaling (Shh) pathway (AID 1259368).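 For activity change: NIH/3T3-derived 3T3Gli1-Luc cells carrying a stable Gli1-driven firefly luciferase reporter; series mostly up to about 92 µM.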 Note: nearly all actives have a fitted effect of over 15% in size. Note: potency is the fitted concentration of half-maximal effect. The method, boiled down:
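3T3Gli1-Luc (NIH/3T3 clone, stable Gli1-Luc); 4 hr pre-incubation, then cpd in DMSO 24 hr, 37 C/5% CO2; luciferase reagent 30 min RT; luminescence.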
In general terms: Quantitative high-throughput screening tests each substance at several concentrations.

Assay [2] can be described thus: qHTS assay to identify small molecule antagonists of the sonic hedgehog signaling (Shh) pathway (AID 1259369). Note: nearly all actives have a fitted effect of over 45% in size. Note: potency is the fitted concentration of half-maximal effect. Summed up:
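3T3Gli1-Luc, conditioned-medium-stimulated, 24hr cpd, 37C/5% CO2; Gli1-driven firefly Luc luminescence after 30min RT with luciferase reagent. Cells plated 4hr before cpd.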

The nature of assay [3]: qHTS assay to identify small molecule agonists of the androgen receptor (AR) signaling pathway in the presence of an antagonist - cell viability counter screen (AID 1259379; active = well fitted curve in the direction sought with a large enough effect in the repeat runs; an effect the other way counts as inactive or inconclusive;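 note: MDA-kb2 human breast cancer cells carrying an MMTV luciferase reporter; series mostly up to about 92 µM; nearly all actives have a fitted effect of over 25% in size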). Summed up:
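Cells: MDA-kb2 (MMTV-luc, AR and GR elements), 3,000/well, 5 hr settle. Added: nilutamide 3.0uM final, then compounds (15 conc.). Incubation: 16 hr, 37C, no CO2. Read-out: CellTiter-Fluor, 1 hr, fluorescence.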

Assay [4] is described as follows: qHTS assay to identify small molecule agonists of the estrogen receptor beta (ER-beta) signaling pathway - cell viability counter screen (AID 1259380; active = well fitted curve in the direction sought with a large enough effect in the repeat runs; an effect the other way counts as inactive or inconclusive; note: nearly all actives have a fitted effect of over 30% in size; note: potency is the fitted concentration of half-maximal effect). The method, boiled down:
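HEK293T ER-beta-UAS-bla; 2% CS-FBS; 6 hr pre-plate, 16 hr cpd at 37C/5% CO2; LiveBLAzer read first, then CellTiter-Glo 30 min RT, luminescence.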

The target of assay [5] is Androgen receptor (Homo sapiens) (UniProt P10275). Kind of assay: qHTS assay to identify small molecule agonists of the androgen receptor (AR) signaling pathway in the presence of an antagonist (AID 1259381). Note: nearly all actives have a fitted effect of over 15% in size. Note: potency is the fitted concentration of half-maximal effect. The method, boiled down: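 MDA-kb2 cells, 3,000/well, rested 5hr at 37C/0% CO2 → nilutamide 3.0uM final or buffer → compounds, 15 conc. → 16hr at 37C → ONE-Glo, 30min RT → luminescence.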
Sequence of Androgen receptor (Homo sapiens) (P10275 whole entry, looked up): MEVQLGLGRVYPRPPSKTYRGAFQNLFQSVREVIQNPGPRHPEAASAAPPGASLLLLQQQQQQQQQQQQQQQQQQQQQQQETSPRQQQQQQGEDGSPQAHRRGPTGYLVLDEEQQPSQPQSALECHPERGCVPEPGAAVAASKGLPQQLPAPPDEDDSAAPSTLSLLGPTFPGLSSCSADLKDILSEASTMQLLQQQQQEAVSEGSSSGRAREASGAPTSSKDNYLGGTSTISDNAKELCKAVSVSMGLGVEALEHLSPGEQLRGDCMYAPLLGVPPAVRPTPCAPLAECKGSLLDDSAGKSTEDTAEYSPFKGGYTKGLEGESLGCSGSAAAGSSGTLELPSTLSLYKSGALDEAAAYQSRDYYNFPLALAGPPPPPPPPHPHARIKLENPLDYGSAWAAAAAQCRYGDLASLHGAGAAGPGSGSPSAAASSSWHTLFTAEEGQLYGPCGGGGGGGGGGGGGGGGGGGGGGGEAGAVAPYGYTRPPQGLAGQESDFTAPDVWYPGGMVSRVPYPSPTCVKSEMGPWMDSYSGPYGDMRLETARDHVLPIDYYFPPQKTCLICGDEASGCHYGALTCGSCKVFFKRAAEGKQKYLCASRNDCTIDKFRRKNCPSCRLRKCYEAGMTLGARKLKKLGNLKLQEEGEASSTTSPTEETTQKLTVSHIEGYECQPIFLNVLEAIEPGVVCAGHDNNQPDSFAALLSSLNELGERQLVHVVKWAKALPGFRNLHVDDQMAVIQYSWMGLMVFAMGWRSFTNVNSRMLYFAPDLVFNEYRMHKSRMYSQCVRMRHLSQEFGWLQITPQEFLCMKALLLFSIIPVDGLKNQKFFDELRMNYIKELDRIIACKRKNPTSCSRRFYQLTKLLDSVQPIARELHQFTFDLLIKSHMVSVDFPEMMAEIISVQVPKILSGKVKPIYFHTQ

Assay [6] can be described thus: qHTS assay to identify small molecule antagonists of the estrogen receptor beta (ER-beta) signaling pathway - cell viability counter screen (AID 1259382; active = well fitted curve in the direction sought with a large enough effect in the repeat runs; an effect the other way counts as inactive or inconclusive; note: series mostly up to about 92 µM; nearly all actives have a fitted effect of over 55% in size). Summed up: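 Cells: ER-beta-UAS-bla HEK293T, 2,000/well, 2% CS-FBS, 6 hr settle. Cpd + E2 (1nM final), 16 hr, 37C/5% CO2. Bla FRET substrate 2 hr RT, then CellTiter-Glo 30 min RT, luminescence.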
In assay [7] the target is Estrogen receptor (Homo sapiens) (UniProt P03372). Kind of assay: qHTS assay to identify small molecule agonists of the estrogen receptor alpha (ER-alpha) signaling pathway in the presence of an antagonist (AID 1259383). Note: top concentration of the series differs between compounds; nearly all actives have a fitted effect of over 15% in size. The method, boiled down: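 VM7Luc4E2, endog. ER-alpha + 4×ERE-luc; charcoal-stripped FBS, phenol red-free, 5 d; 24hr plating; +10.0nM ICI-182,780 (final); cpds 15 conc, 22hr, 37C/5% CO2; ONE-Glo luminescence.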
Sequence of Estrogen receptor (Homo sapiens) (P03372 whole entry, looked up): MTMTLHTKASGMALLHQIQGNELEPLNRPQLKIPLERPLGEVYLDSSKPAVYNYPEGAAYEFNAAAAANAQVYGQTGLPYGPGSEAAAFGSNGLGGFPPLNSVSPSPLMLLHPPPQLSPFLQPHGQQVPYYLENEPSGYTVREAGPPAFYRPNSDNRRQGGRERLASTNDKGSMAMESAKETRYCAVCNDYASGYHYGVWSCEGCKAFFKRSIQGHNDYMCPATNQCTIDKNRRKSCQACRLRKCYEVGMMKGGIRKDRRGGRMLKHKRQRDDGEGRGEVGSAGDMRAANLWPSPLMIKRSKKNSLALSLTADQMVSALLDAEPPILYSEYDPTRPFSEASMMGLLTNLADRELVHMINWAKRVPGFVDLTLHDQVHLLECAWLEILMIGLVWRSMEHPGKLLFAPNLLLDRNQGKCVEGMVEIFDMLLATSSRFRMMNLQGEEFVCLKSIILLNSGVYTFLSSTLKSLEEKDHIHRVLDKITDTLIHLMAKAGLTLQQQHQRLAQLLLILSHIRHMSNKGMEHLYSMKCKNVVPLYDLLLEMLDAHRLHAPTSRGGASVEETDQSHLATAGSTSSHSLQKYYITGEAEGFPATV

Assay [8] is described as follows: qHTS assay to identify small molecule agonists or antagonists of the thyroid stimulating hormone receptor (TSHR) signaling pathway - wild type cell line counter screen (AID 1259384). Note: potency is the fitted concentration of half-maximal effect. Summed up: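 Wild-type HEK293 cells were plated 18 h at 37 C/5% CO2, pin-dosed with compound plus Ro20-1724 medium, held 30 min at room temperature, then given cAMP-d2 and anti-cAMP-cryptate; fluorescence was read after 1 h. Fifteen concentrations, triplicate.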

Assay [9] has as its target Estrogen receptor beta (Homo sapiens) (UniProt Q92731). As to the kind of experiment: qHTS assay to identify small molecule antagonists of the estrogen receptor beta (ER-beta) signaling pathway (AID 1259378; active = well fitted inhibition curve with a large enough effect in the signal ratio in the repeat runs, not every such curve was filed as active; the % refers to the signal ratio). Summed up:
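ER-beta-UAS-bla HEK293T (GripTite) cells in 2% charcoal-stripped FBS medium were preincubated 6 hr at 37C, dosed with compound, then stimulated with 1 nM E2 (final) for 16 hr; beta-lactamase reporter read by B/G FRET fluorescence after 2 hr substrate loading.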

For assay [10] the target is unchanged. Kind of assay: qHTS assay to identify small molecule agonists of the estrogen receptor beta (ER-beta) signaling pathway (AID 1259377; active = well fitted activation curve with a large enough effect in the signal ratio in the repeat runs, not every such curve was filed as active; the % refers to the signal ratio). The method, boiled down: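 Agonist mode cell assay in GripTite HEK293T cells expressing an ER-beta fusion that drives beta-lactamase from an Upstream Activator Sequence; 16 hr compound exposure at 37C, then 2 h LiveBLAzer B/G FRET substrate at room temperature, fluorescence read-out.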

SMILES strings stand for the structures. A number with no mark means an inactive call. Results filed as inconclusive are left out. The source made the active and inactive calls. Unless noted, calls come from the whole dose curve.
% is set by controls: 0 for no effect and ±100 for the full control effect.

Sequence of Estrogen receptor beta (Homo sapiens) (Q92731 whole entry, looked up): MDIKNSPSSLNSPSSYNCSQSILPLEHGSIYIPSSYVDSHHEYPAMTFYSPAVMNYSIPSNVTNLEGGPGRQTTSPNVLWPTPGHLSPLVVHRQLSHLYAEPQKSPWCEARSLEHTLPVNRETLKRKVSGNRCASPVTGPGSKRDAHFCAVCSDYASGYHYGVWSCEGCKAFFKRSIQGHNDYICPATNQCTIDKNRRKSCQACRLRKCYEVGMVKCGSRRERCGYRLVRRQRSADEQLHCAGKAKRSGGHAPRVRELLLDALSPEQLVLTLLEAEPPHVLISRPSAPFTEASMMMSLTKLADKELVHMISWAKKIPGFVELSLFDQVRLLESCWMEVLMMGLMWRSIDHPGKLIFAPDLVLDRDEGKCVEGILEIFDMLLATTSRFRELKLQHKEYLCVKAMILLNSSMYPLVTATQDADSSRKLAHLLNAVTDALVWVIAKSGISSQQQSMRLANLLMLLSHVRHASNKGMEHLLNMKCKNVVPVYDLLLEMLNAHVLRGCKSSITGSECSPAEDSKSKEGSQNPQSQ

On to `CCCCC[C@H](O)/C=C/[C@H]1[C@H](O)CC(=O)[C@@H]1C/C=C\CCCC(=O)O`, for which the Potency in [1] was 10.6 µM (active); in assay [2] it was 0.006 µM (active); in assay [8], 0.0174 µM (active). Besides, the Potency entry in assay [3], in [4], in assay [5], in assay [6] and in [7] was “inactive” each time.

Take `COc1cc(NS(=O)(=O)c2ccc(N)cc2)nc(C)n1`: the Potency result in assay [1], in assay [2], in assay [3], in [4], in assay [6] and in assay [7] was “inactive” throughout. The Potency entry in assay [8] was “inactive”.

With `C1CCCCC1`, the Potency result in [1], in assay [2], in assay [9], in [3], in assay [4] and in [6] was “inactive” in each case. The Potency entry in assay [8] was “inactive”.

With `c1ccc(CCCc2ccncc2)cc1`, the Potency result in assay [1], in assay [2], in assay [3], in assay [4], in assay [6] and in assay [7] was “inactive” throughout. In assay [8], the Potency result is “inactive”.

Take `COc1ccc(-n2nc(C(F)F)cc2-c2ccc(S(C)=O)cc2)cc1` (stereo unspecified): the Potency entry in [1], in assay [3], in assay [4], in assay [6], in assay [7] and in [8] was “inactive” in each case. In assay [2], the Potency is 1.09 µM (active).

For `CC(=O)OCCC(C)CC(C)(C)C` (stereo unspecified), the Potency entry in [1], in assay [2], in assay [3], in assay [4], in assay [6] and in [7] was “inactive” in each case. Further, in assay [8], the Potency result was “inactive”.

As to `CSSc1ccoc1C`, the Potency entry in assay [1], in assay [2], in [9], in [3], in [4] and in assay [6] was “inactive” each time. In assay [8], the Potency entry was “inactive”.

With `CCCCCCCCCCCCCOS(=O)(=O)O`, the Potency entry in assay [1], in [2], in assay [3], in assay [5] and in assay [8] was “inactive” in each case. Also, the Potency in assay [4] was 54.5 µM (active).

With `CC(=O)C(=O)CC(C)C`, the Potency entry in [1], in [2], in assay [3], in assay [4], in assay [6] and in [7] was “inactive” throughout. In addition, the Potency result in assay [8] is “inactive”.

For the molecule `CCCCOC(=O)CCCCC(=O)OCCCC`, the Potency result in assay [1], in assay [2], in assay [9], in assay [3], in assay [4] and in assay [6] was “inactive” each time. Besides, in assay [8], the Potency entry was “inactive”.

For the molecule `CC(=O)OCC(C)C`, the Potency result in [1], in [2], in assay [9], in assay [3], in assay [5] and in assay [6] was “inactive” throughout. The Potency result in assay [7] was “inactive”.

On to `CC(C(=O)O)c1ccc(C(=O)c2cccs2)cc1` (stereo unspecified), for which the Potency entry in assay [1], in [2], in assay [3], in assay [4] and in assay [6] was “inactive” each time.

For the molecule `CC(=O)c1ccc[nH]1`, the Potency result in assay [1], in assay [2], in assay [9], in assay [3], in assay [5] and in assay [6] was “inactive” in each case. Moreover, the Potency result in [7] and in [8] was “inactive” throughout.

On to `CC1=CC[C@@H]2C[C@H]1C2(C)C`, for which the activity change in assay [1] was 0.102% [at 18.9 µM, active compounds read high]. In addition, the activation in assay [10] is -1.23% [at 19 µM]; in assay [7], -0.899% [at 19 µM]. The activity, negative = inhibition in assay [9] was -3.84% [at 19 µM]. The activity change, negative = cytotoxicity in assay [3] was 0.221% [at 19 µM]; in [4] it was 5.66% [at 19 µM]; in assay [6], 4.03% [at 19 µM]. Further, the cAMP activity change in assay [8] was -1.96% [at 18.9 µM, active compounds read high].

Regarding `Nc1cccc2c(N)cccc12`, the Potency entry in assay [1], in assay [3] and in assay [7] was “inactive” each time. In addition, the Potency is 5.45 µM (active) in assay [2] and 54.5 µM (active) in assay [5].

`O=NN(CCCl)C(=O)NCCCl`: the Potency entry in [1], in assay [10], in assay [9], in [3], in assay [4] and in [5] was “inactive” in each case. The Potency entry in assay [6], in assay [7] and in assay [8] was “inactive” in each case.

Consider `C1=CCC2CC=CC2C1` (stereo unspecified), for which the Potency entry in assay [1], in assay [10], in assay [9], in assay [3], in assay [4] and in assay [5] was “inactive” throughout. Also, the Potency result in assay [6] and in assay [8] was “inactive” in each case.

As for `COc1ccc(C)cc1`, the Potency entry in [1], in assay [2], in assay [3], in assay [4], in [6] and in [8] was “inactive” throughout.
